# Laboratory results reported in PubChem BioAssay AID602399 (Sanford-Burnham Center for Chemical Genomics, 2012).
# Several values for one entry are separate records, joined by “and”; a condition that tells them apart may be missing. Equal entries are not always repeated. The campaign covered roughly 360,000 compounds. About 2,800 (0.78%) were called active. No stated cut-off is given here; in the data, active means inhibition above about 26%; inactive means the rest. This excerpt belongs to a sample that is enriched for actives. Some structures have more than one record in an assay (separate samples or runs), and their calls can disagree.
# System: Nicotinate-nucleotide adenylyltransferase NadD (Staphylococcus aureus N315)
# Test: S. aureus NadD enzyme activity blockers – biochemical, colorimetric, uHTS, primary screen (AID 602399)
# Settings: purified NadD enzyme, colorimetric absorbance read-out; at 20 µM; stronger effect = higher value
row,Compound,inhibition
1,Cc1c(Cl)c([N+](=O)[O-])nn1Cc1ccc(C(=O)N/N=C\c2cc(Cl)ccc2O)o1,35.1% (active)
2,CCN(CC)Cc1c(C(=O)N/N=C/c2cccc(OCc3ccc(F)cc3)c2)nnn1-c1nonc1N,13.1% (inactive)
3,CC1=NN(C(=O)CCc2ccccc2O)C(O)(C(F)(F)F)C1 (stereo not drawn),17.6% (inactive)
4,Cc1cc(C)c(C2C3=C(Nc4c2c(C)nn4-c2ccccn2)c2ccccc2C3=O)c(C)c1 (stereo not drawn),33.2% (active)
5,COc1ccc(-c2nc3cc(C)ccn3c2NC2CCCCC2)cc1SC1CCCCC1,17% (inactive) and 21% (inactive)
6,Cc1occc1C(=O)NC1CCCN(Cc2ccc(CC(C)C)cc2)C1 (stereo not drawn),-6.31% (inactive)
7,Cn1c2ccccc2c(=O)c2c(=O)n(Cc3ccco3)c(COc3ccccc3)nc21,42.5% (active)
8,C[C@H]([C@@H](O)[C@@H](O)[C@@H](C)C(C)(C)C)[C@H]1CC[C@H]2C3CC[C@H]4C[C@H](OS(=O)(=O)O)[C@@H](OS(=O)(=O)O)C[C@]4(C)[C@H]3CC[C@]12C (stereo partly drawn),11.9% (inactive)
9,COc1ccc(C(=O)OCC(=O)c2ccc(C)c(S(=O)(=O)N3CCOCC3)c2)cc1OC,-14% (inactive)
10,Cc1ccc(C2=NN(C(=O)CSc3nc(N)cc(N)n3)C(c3ccco3)C2)cc1 (stereo not drawn),4.52% (inactive)
11,CC(=O)Nc1ccc(C(=O)Nc2cccc(S(=O)(=O)NC3=NCCC3)c2)cc1,7.82% (inactive)
12,CCN(C(=O)CN1CCN(Cc2ccccc2)CC1)c1c(N)n(Cc2ccccc2)c(=O)[nH]c1=O,-5.19% (inactive)
13,Cc1nc(-c2ccc(F)cc2)c(CC(=O)Nc2cc(S(=O)(=O)N3CCCCC3)ccc2C)s1,6.89% (inactive)
14,CC(C)(C)C(=O)c1cnc(Nc2ccccc2)s1,-4.48% (inactive)
15,CCOC(=O)C1=C(C)Nc2sc(C(=O)c3ccc(Br)cc3)c(N)c2C1c1ccc(C(=O)OC)cc1 (stereo not drawn),33.6% (active)
16,Nc1cccnc1Sc1ccccc1,-5.1% (inactive)
17,CCc1[nH]nc(C(=O)N2CCCC(CO)(Cc3ccc(F)cc3F)C2)c1C (stereo not drawn),1.03% (inactive)
18,C#CCOCCOCCOCCNc1nc(N2CCOCC2)nc(N2CCN(C(=O)[C@H](Cc3ccc(O)cc3)n3cc(CCO)nn3)CC2)n1,-4.41% (inactive)
19,CC(NC(=S)Nc1ccc(S(N)(=O)=O)cc1)c1ccc2c(c1)OCO2 (stereo not drawn),-0.72% (inactive)
20,CC(C)(C)c1ccc(Cn2nnc3c(=O)[nH]c(C4CCCN(C(=O)c5ccco5)C4)nc32)cc1 (stereo not drawn),4.55% (inactive)
21,COc1ccc(NC(=O)COc2ccc(C(=O)OCC(=O)N(C)C3CCS(=O)(=O)C3)cc2OC)cc1 (stereo not drawn),-2.63% (inactive)
22,Oc1ccccc1C1=NN(c2ccccc2)C(c2ccccc2)C1 (stereo not drawn),-11.2% (inactive)

row,Compound,inhibition
1,CCNc1nc(SCCOc2ccccc2)nc(N(C)C)n1,-6.51% (inactive)
2,CCCCn1ccnc1C(=O)c1cccc(S(=O)(=O)N2c3ccccc3CC2C)c1 (stereo not drawn),9.25% (inactive)
3,CSc1nc(-c2ccco2)nn1C(=O)c1ccccc1Cl,-4.61% (inactive)
4,CCc1c(C)c2c(C)[nH]nc2oc1=O,-0.195% (inactive)
5,CN(CC(=O)NCc1ccc2c(c1)OCO2)CC(=O)Nc1ccc(F)c(F)c1F,-3.42% (inactive)
6,Cc1ccc(-c2csc(N3CCN(c4cc5c(cc4Cl)nc(-c4ccncc4)n5CCOCCO)CC3)n2)cc1,-0.493% (inactive)
7,CCOCCCN1C(=O)C2C(C(=O)Nc3ccc(OCC)cc3)C3C=CC2(O3)C1C(=O)NC1CCCCC1 (stereo not drawn),-6.7% (inactive)
8,O=C1NC(O)CCN1C1CC(O)C(CO)O1 (stereo not drawn),-1.72% (inactive)
9,CC(c1ccccn1)N(C)C(=O)c1ccc2nc(Cc3cccc(Cl)c3)oc2c1 (stereo not drawn),-8.59% (inactive)
10,O=C(COC(=O)c1ccc(Oc2ccccc2)cc1)Nc1nnc(-c2ccccc2)o1,47.6% (active)
11,Cc1ccc(-c2cc(C(=O)N/N=C/C=C/c3ccco3)c3ccccc3n2)cc1C,53% (active)
12,CON(C)S(=O)(=O)c1ccc2c(c1)NC(=O)C1CCCN21 (stereo not drawn),10.3% (inactive)
13,CCOc1ccc(CCN2C(=O)C(=O)N([C@@H](CC(C)C)CN3CCC[C@H]3CN3C(=O)C(=O)NC[C@@H]3Cc3ccccc3)C[C@@H]2CC(C)C)cc1,28.4% (inactive)
14,O=C(Nc1ccc(N2CCN(C(=O)c3cccs3)CC2)cc1)c1cccnc1Cl,4.87% (inactive)
15,NNC(=O)c1cccc(COCC(F)(F)C(F)F)c1,10.9% (inactive)
16,Cc1ccc(/C=C/C(=O)Nc2ccc([N+](=O)[O-])c(NC(=O)/C=C/c3ccc(C)o3)c2)o1,47.9% (active)
17,COc1ccc2[nH]c(=O)c(CN(Cc3nnnn3CCc3ccccc3)CC3CCCO3)cc2c1 (stereo not drawn),14.2% (inactive)
18,O=C(NCc1cccnc1)c1cnc2ccccc2n1,1.99% (inactive)
19,CCOc1cc(/C=C2\C(=N)N3N=C(C)SC3=NC2=O)ccc1OCCOc1ccccc1,22.4% (inactive)
20,O=c1c([N+](=O)[O-])cccn1Cc1ccc(F)cc1Cl,-2.47% (inactive)
21,COc1ccc(-c2nc3cnccn3c2NC2CCCCC2)cc1-c1cccc(Cl)c1,33.8% (active) and 14.3% (inactive)
